The list is not random: actives were taken first. Their share in the collection is about 1.9%.
PrP UTR inh = inhibition of PrP 5' UTR reporter expression. cell-based PrP 5' UTR mRNA reporter, plate reader. inhibition, % (no concentration beside the values). 340,000 compounds, 0.35% hits; in the data active means inhibition above about 52%
PrPC surface inh = reduces human prion protein on the cell surface. 370,000 compounds, 0.43% hits. P04156. AID 720596. cell surface PrPC, TR-FRET read-out. inhibition, % at 13.8 µM; in the data active means inhibition above about 24%
RecA intein inh = Mtb RecA intein splicing inhibition; cell-free RecA intein splicing, fluorescence; 290,000 compounds, 0.75% hits; AID 2221; inhibition, % (no concentration beside the values); in the data active means inhibition above about 30%
PfHsp40 rescue = compounds rescuing yeast from Plasmodium falciparum HSP40 toxicity; S. cerevisiae expressing PfHsp40, growth rescue, ATP luminescence; growth rescue, % at 12.5 µM; 340,000 compounds, 0.68% hits; AID 504582; in the data active means growth rescue above about 28%, passing the limit was not always enough;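 further: yeast W303a lacking pdr1 and pdr3 grown in galactose medium; growth measured after three days at 30 °C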
BJeLR viability = BJeLR cell viability loss; BJeLR (HRASV12) viability, CellTiter-Glo ATP luminescence, 48 h; inhibition, % (concentration not given with the values); 300,000 compounds, 0.17% hits; AID 1554; in the data active means inhibition above about 50%
PriA SSB inh = K. pneumoniae PriA-SSBct interaction inhibition. 430,000 compounds, 0.6% hits. AlphaScreen SSBct-PriA binding, biotinylated peptide. inhibition, % at 33 µM. AID 1272365; in the data active means inhibition mostly above about 37%, no sharp cut-off; inactive means mostly below about 20%
GFP chromo cs = counter-screen: blocks GFP chromophore formation; shares compounds with RecA intein inh; cell-free GFP chromophore formation, fluorescence; EC50, µM; 2,100 compounds, 83% hits; call rule not given here
Numbers stand for hits; – = inactive; · = not tested or not shown.

SMILES | PrP UTR inh | PrPC surface inh | RecA intein inh | PfHsp40 rescue | BJeLR viability | PriA SSB inh | GFP chromo cs
Cc1ccnc(Sc2ccc([N+](=O)[O-])cn2)n1 | – | – | – | – | – | – | ·
O=C(CCl)Nc1ccc(N=Nc2ccccc2)cc1 | – | – | 79 | – | – | – | 30
CCc1nc(SCC(=O)N2CCN(c3ccccc3)CC2)c2oc3ccccc3c2n1 | – | – | 32 | – | – | – | –
Cc1cccc(NC(=O)C(=O)NCCc2ccc(S(N)(=O)=O)cc2)c1C | · | · | · | · | · | – | ·
Cc1ccc(-c2cc(=O)[nH][nH]2)c(C)c1 | – | – | 94.9 | – | – | – | 2.94
Cc1nc(-c2ccccc2)cc2nn(CC(=O)N3CCc4ccccc43)c(=O)n12 | · | · | · | · | · | – | ·
Cn1c(=O)cc(OCCCC(=O)NCc2ccccn2)c2ccccc21 | – | – | – | – | – | – | ·
Cc1scc(C(=O)NN=Cc2ccc(OC(C)C)cc2)c1C | · | · | · | · | · | – | ·
COc1ccc(C(O)c2nccc3cc(OC)c(OC)cc23)cc1OC (stereo unspecified) | – | – | 53.4 | – | – | – | 25.2
COc1cc(N=Nc2cccc(S(N)(=O)=O)c2)c2ccccc2c1N | – | – | 45 | – | – | – | 33
O=C(O)CSc1cc(NS(=O)(=O)c2ccc(Cl)cc2)c2ccccc2c1O | – | – | 96 | – | – | – | 9.8
COc1ccc(N2CCN(c3ncnc4sc5c(c34)CCCCC5)CC2)cc1 | · | · | · | · | · | – | ·
COc1ccc(-c2oc3ncn(CCCn4ccnc4)c(=N)c3c2-c2ccc(OC)cc2)cc1 | · | · | · | · | · | – | ·
COCCN(C(=O)CCl)C(C(=O)NC1CCCCC1)c1ccccc1C (stereo unspecified) | – | – | 46.6 | – | – | – | 25.6
NC(=O)CSc1nnc(NC(=O)C23CC4CC(CC(C4)C2)C3)s1 | – | · | – | – | – | – | ·
CC(=O)Oc1c(Br)cc(N(C(C)=O)S(=O)(=O)c2ccc(Cl)cc2)c2ccccc12 | · | · | · | · | · | – | ·
COc1ccc(NC(=O)/C(Cl)=C(/Cl)S(=O)Cc2ccccc2)cn1 (stereo unspecified) | – | – | 78 | – | – | – | 6.6
COc1cccc(/C=C2\SC(=S)N(NS(=O)(=O)c3ccccc3)C2=O)c1OC | – | – | – | – | – | – | ·
Cc1ccc(NC2=CC(=O)C(=O)c3ccccc32)cc1 | – | – | 54 | – | – | – | 1.2
C=C(C)Cn1c(C)nc2ccccc21 | · | · | · | · | · | – | ·
O=C1C(Cl)=C(N2CCOCC2)C(=O)N1c1cccc(C(F)(F)F)c1 | – | – | 90 | – | – | – | 2.6
O=S1(=O)N=C(N/N=C/c2ccccn2)c2ccccc21 | – | – | – | – | – | · | ·
CC(C)CS(=O)(=O)C1CN(C(=O)COc2cccc3c2OC(C)(C)C3)C1 | · | · | · | · | · | – | ·
O=C(O)c1ccc(CSc2ncnc3nc[nH]c23)cc1 | · | · | · | · | · | – | ·
O=C(c1csc(-c2cc3ccccc3[nH]2)n1)N1CCCCC1 | · | · | · | · | · | – | ·
SMILES | PrP UTR inh | PrPC surface inh | RecA intein inh | PfHsp40 rescue | BJeLR viability | PriA SSB inh | GFP chromo cs
Cc1nnc(SCc2nc3ccccc3c(=O)[nH]2)s1 | · | · | · | · | · | – | ·
CCCNC1=C(N(C(C)=O)c2cccc(F)c2)C(=O)c2ccccc2C1=O | – | – | 63 | 49 | – | – | 15
CC(=O)N1CCN(C(=S)c2ccc(Cl)cc2)CC1 | – | – | – | – | – | – | ·
CCC(CC)C(=O)NCc1ccc2c(c1)cc(C)n2C | – | – | 31 | – | – | – | –
COc1cccc2c(=O)n(CC(=O)Nc3cccc(F)c3)ccc12 | – | – | – | – | – | – | ·
CCc1nnc(N/N=C/c2cc(Br)c(O)cc2O)n1N | – | – | 40.3 | – | – | · | 32.4
O=C(N/N=C/c1cc(O)ccc1Br)c1cccnc1 | – | – | · | – | – | · | ·
CCOC(=O)CNC(=O)CN1CCN(Cc2nc3ccccc3n2Cc2ccccc2)CC1 | · | · | · | · | · | – | ·
O=C1NC(=O)C(=Cc2ccc(Oc3ccc([N+](=O)[O-])cc3)cc2)C(=O)N1 | – | · | 68.4 | – | – | – | –
